# Screening results as filed in PubChem BioAssay.
# A selection: hits, their analogues and other compounds. The true share with any hit is near 1.3%.
# AMA1-RON2 inh = disrupts binding of P. falciparum AMA1 to RON2; AlphaScreen AMA1-biotinylated RON2 peptide binding; Potency, µM (top dose mostly 58.2 µM), for inactives: at the top dose activity change, negative = inhibition, hits mostly inhibitors; 0.2% of 360,000 active;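 also: 0% = vehicle wells and -100% = peptide control; nearly all actives have a fitted effect of over 45% in size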
#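 AMA1 (3D7) with his tag at 25 nM final met compounds first, then biotinylated RON2 peptide at 25 nM; detection used donor plus acceptor beads, 10 µg/mL apiece, read by AlphaScreen after 30 min at room temperature.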
# AmpC detergent = AmpC beta-lactamase inhibition with detergent present. P00811. AmpC hydrolysis of nitrocefin, absorbance 480 nm, 0.01% Triton. Potency, µM (titrated, usually from 114 µM), for inactives: at the top dose activity change, negative = inhibition, actives largely listed as inhibitors. 0.041% of 370,000 active. AID 485294;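 also: 0% = no-compound wells and -100% = no-enzyme wells; nearly all actives have a fitted effect of over 25% in size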
# Target sequence (P00811 whole entry, looked up): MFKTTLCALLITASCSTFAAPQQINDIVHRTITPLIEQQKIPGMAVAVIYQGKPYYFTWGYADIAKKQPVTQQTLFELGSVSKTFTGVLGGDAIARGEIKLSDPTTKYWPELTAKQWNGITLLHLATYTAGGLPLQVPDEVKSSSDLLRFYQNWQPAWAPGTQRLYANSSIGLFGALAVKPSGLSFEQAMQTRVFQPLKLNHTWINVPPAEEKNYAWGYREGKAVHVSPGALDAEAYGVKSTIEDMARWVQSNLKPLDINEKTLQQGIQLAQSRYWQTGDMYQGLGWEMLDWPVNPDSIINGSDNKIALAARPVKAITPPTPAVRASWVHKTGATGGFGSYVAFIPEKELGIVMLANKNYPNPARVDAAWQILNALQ
#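 AmpC (5.3 nM in the dispensed reagent) in 20 mM phosphate pH 7.0 with 0.01% (detergent screen) or 0.0001% Triton X-100 was preincubated with compounds for 15 min at room temperature. Nitrocefin was then added from an 800 uM solution, and hydrolysis was followed at 480 nm.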
# SARS PLP yeast = SARS-CoV PLP inhibition in yeast; 0.19% of 330,000 active; Potency, µM (series often up to 32.9 µM), for the others: at the highest dose activity, positive = growth rescue, actives largely listed as activators; S. cerevisiae expressing SARS-CoV PLpro, growth rescue; AID 485353; calls by dose curve; also: 0% is about no effect; nearly all actives have a fitted effect of over 55% in size
# AmpC inh no detg = AmpC beta-lactamase inhibition without detergent; Potency, µM (top dose mostly 57.1 µM), for inactives: at the top dose activity change, negative = inhibition, hits mostly inhibitors; AmpC nitrocefin hydrolysis, absorbance 480 nm, 0.0001% Triton; 0.52% of 330,000 active;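 also: plate controls were no compound for no effect and no enzyme for full effect; nearly all actives have a fitted effect of over 20% in size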
#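 AmpC (5.3 nM in the dispensed reagent) in 20 mM phosphate pH 7.0 with 0.01% (detergent screen) or 0.0001% Triton X-100 was preincubated with compounds for 15 min at room temperature. Nitrocefin was then added from an 800 uM solution, and hydrolysis was followed at 480 nm.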
# VACV mCherry inh = inhibitors of vaccinia virus infection (mCherry reporter signal); Vaccinia virus mCherry reporter infection, fluorescence; Potency, µM (titrated, usually from 36.5 µM), without a hit: at the highest dose activity change, negative = inhibition, hits mostly inhibitors; 0.63% of 310,000 active; AID 720579; calls by dose curve; tested in A549 cells; also: % is scaled to controls: 0 for no effect and ±100 for the full control effect; nearly all actives have a fitted effect of over 35% in size
# Vaccinia Venus = inhibitors of vaccinia virus (Venus reporter); AID 720580; Vaccinia virus Venus reporter expression, fluorescence; Potency, µM (top dose mostly 36.5 µM), inactives show at the top dose activity change, negative = inhibition, most hits filed as inhibitors; 0.46% of 330,000 active; calls by dose curve; tested in A549 cells; also: % is scaled to controls: 0 for no effect and ±100 for the full control effect; nearly all actives have a fitted effect of over 30% in size
# * hit, by the source's call; i = inactive; ? = inconclusive; . = no result shown; ! = not active in a repeat; [ ] = dose if it differs, or a comment. Unless noted, calls follow the shape of the dose curve; as a rule, active = well fitted curve in the direction sought with a large enough effect; inconclusive = small, poorly fitted or top-dose-only effect, or another doubt; inactive = no such curve, though single readings can be large; an effect the other way counts as inactive or inconclusive. Potency is read from the fitted curve at half-maximal effect.
SMILES,AMA1-RON2 inh,AmpC detergent,SARS PLP yeast,AmpC inh no detg,VACV mCherry inh,Vaccinia Venus
O=c1cc(-c2ccccc2Cl)oc2ccc([N+](=O)[O-])c(O)c12,51%,-3%,-43%,-20%,?,-23%
COc1ccc2c(c1)OC(C)CN(CC(=O)NCc1cn[nH]c1-c1ccc(F)cc1)C2 (stereo not given),.,.,.,.,-8%,8%
O=C(CSc1ccncc1)NCC1Cc2cccc(-c3cncnc3)c2O1 (stereo not given),.,.,.,.,i,-9%
NC(=S)N/N=C1\CC(c2ccc3c(c2)OCCO3)Oc2ccc(F)cc21 (stereo not given),72%,9%,-2%,-35%,11µM*,?
O=S(=O)(CCN1CCSCC1)c1ccccc1,-12%,7%,0%,-17%,13µM*,?
Cc1cc(NC(=O)Cc2ccccc2)nc2c1c(=O)oc1ccccc12,-3%,?,-8%,6.3µM*,i,-24%
O=C(CSCc1cccc(CSCC(=O)Nc2ccc3ccccc3c2)n1)Nc1ccc2ccccc2c1,1%,?,-3%,-50%,11µM*,11µM*
CC(=O)NCc1c(Cl)cccc1-n1cccc1,5%,1%,10µM*,-9%,.,.
O=C1/C(=C/c2ccncc2)CCC/C1=C\c1ccncc1,-12%,?,-34%,-25%,10µM*,11µM*
COc1ccc(CC2NC[C@H](O)[C@H]2OC(C)=O)cc1 (stereo not given in full),.,.,.,.,0.79µM*,1µM*
COc1ccccc1C(=O)NC(C)C(c1cccs1)N1CCOCC1 (stereo not given),-4%,?,-11%,2%,-12%,-10%
CCOC(=O)[C@]12CCCC=C1N(Cc1cccc3ccccc13)C(=O)[C@H](CC(=O)NCC1CCCCC1)C2,0%,.,.,.,i,-25%
O=C(CNC(=O)c1cccc(F)c1)NC1CC1,-8%,.,-2%,-14%,-15%,-5%
CC(=O)OC1CCC2(C)C(CCC3C4CC=C(C(C)=O)C4(C)OC(=O)CC32)C1 (stereo not given),19%,.,.,.,?,11µM*
CCOC(=O)C1CCCN(C(=O)c2cnn(-c3ncc4c(n3)-c3ccccc3CC4)c2C)C1 (stereo not given),.,.,.,.,-12%,5%
CN1CCN(C(c2cccc(Br)c2)c2sc3nc(-c4ccco4)nn3c2O)CC1 (stereo not given),.,0%,.,.,-6%,-6%
C=CCNc1nc(NCc2ccc(NC(C)=O)cc2)c2sc(-c3ccccc3)cc2n1,-19%,.,.,.,-5%,16µM*
CN(C)c1ccc(N=Nc2ccccc2C(=O)OCC(=O)Nc2ccccc2C(F)(F)F)cc1,14µM*,-9%,-6%,-19%,-27%,-16%
O=C(COc1ccc2cc(-c3ccccc3)c(=O)oc2c1)NCC1CCC(C(=O)O)CC1 (stereo not given),0%,-8%,6%,-17%,4%,7%
CC(C)(C)NC(=O)C[C@H]1C[C@H](C(=O)N2CCOCC2)[C@@]2(CCC3CCCC3)c3[nH]c4cc(-c5ccco5)ccc4c3CCN2C1=O,-17%,.,4%,183%,?,10µM*
Cc1sc(NC(=O)c2ccccc2)c(C#N)c1-c1ccccc1,-4%,-14%,10%,25µM*,-22%,-14%
COc1ccc(NC(=O)C(=O)NCCc2ccc(OC)c(OC)c2)c(OC)c1,.,3%,.,.,-12%,-10%
Cc1ccc(S(=O)(=O)N2CCC(C(=O)NCC(C)(C)N3CCOCC3)CC2)c(C)c1,11%,4%,4%,54%,.,.
CCCCCc1ccc(OCCOCCn2c[n+](C)c3ccccc32)c(CCCCC)c1,-9%,-5%,-18%,243%,16µM*,11µM*
Cc1cccn2c(=O)c3cc(C(=O)NCc4ccccc4)c(=N)n(CCOCCO)c3nc12,.,0%,.,.,15%,9%
Cc1cc(NC(=O)c2coc(=O)c(Br)c2)ccc1C(C)C,-12%,8%,-3%,16µM*,-7%,-2%
CCOc1cc2c3c(c1)C1(C(=O)N3C(C)(C)CC2C)C(C#N)=C(N)N2C(=C1C#N)Nc1ccccc12 (stereo not given),-18%[2.32 µM],1%,-11%,13µM*,-24%,-28%
COc1cc2nc(CN3CC=C(c4ccccc4)CC3)[nH]c(=O)c2cc1OC,21%,.,.,.,5.6µM*,?
CC(=O)Nc1ccc(C(=O)N2CCCC(n3cc(C(=O)NCC(C)C)nn3)C2)cc1 (stereo not given),.,.,.,.,i,-13%
